Among all 5,500 compounds or so, about 2,000 (36%) were called active. Not shown: some 18% with an inconclusive outcome. Cut-off read from the data, not from the text of the source: active = normalized growth mostly below about 0.91 (no sharp cut-off); inconclusive = no clear call, values can overlap the other calls; inactive = mostly above about 0.92. The list shows a part of the results.
Test: chemical genetic growth profiling, strain panel (AID 1159580);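 note: tested at 20 µM; growth read once vehicle control cultures reached saturation at 30 °C; 1 = growth at the plate median or of vehicle wells; lower values mean less growth of the strain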
Conditions: S. cerevisiae deletion strains, growth OD

Measured: normalized growth

O=C(/C=C/c1ccccc1)O[C@H]1C[C@@H](O)[C@]2(O)C=CO[C@@H](O[C@@H]3O[C@H](CO)[C@@H](O)[C@H](O)[C@H]3O)[C@H]12
inactive: locus YAL021C, strain ccr4, active compounds read low 0.996 | locus YAL026C, strain drs2, active compounds read low 1.03 | locus YAL030W, strain snc1, active compounds read low 1.03 | locus YBL061C, strain skt5, active compounds read low 1.02 | locus YBR009C, strain hhf1, active compounds read low 1.05 | locus YBR023C, strain chs3, active compounds read low 1.02 | locus YBR171W, strain sec66, active compounds read low 1.03 | locus YBR231C, strain swc5, active compounds read low 1.03 | locus YBR279W, strain paf1, active compounds read low 1.02 | locus YCL011C, strain gbp2, active compounds read low 1.02 | locus YCL016C, strain dcc1, active compounds read low 1.03 | locus YCL061C, strain MRC1, active compounds read low 1.02 | locus YCL069W, strain vba3, active compounds read low 1.03 | locus YCR088W, strain abp1, active compounds read low 1.02 | locus YDL005C, strain med2, active compounds read low 1.02 | locus YDL040C, strain nat1, active compounds read low 1.03 | locus YDR001C, strain nth1, active compounds read low 1.02 | locus YDR069C, strain doa4, active compounds read low 1.03 | locus YDR137W, strain rgp1, active compounds read low 1.03 | locus YDR159W, strain sac3, active compounds read low 1.05 | locus YDR195W, strain ref2 1.01 | locus YDR297W, strain sur2, active compounds read low 1.02 | locus YDR334W, strain swr1, active compounds read low 1.03 | locus YDR335W, strain msn5, active compounds read low 1.02 | locus YDR392W, strain spt3, active compounds read low 0.927 | locus YEL003W, strain gim4, active compounds read low 1.03 | locus YEL037C, strain rad23, active compounds read low 1.02 | locus YEL061C, strain CIN8 (second series), active compounds read low 1.01 | locus YER015W, strain faa2, active compounds read low 1.02 | locus YER016W, strain bim1, active compounds read low 1.03 | locus YER111C, strain swi4, active compounds read low 1.03 | locus YER155C, strain BEM2 (second series), active compounds read low 1.04 | locus YFR010W, strain ubp6, active compounds read low 1.03 | locus YGL167C, strain pmr1, active compounds read low 1.02 | locus YGL173C, strain kem1, active compounds read low 1.03 | locus YGL227W, strain vid30, active compounds read low 1.03 | locus YGL240W, strain doc1, active compounds read low 1.04 | locus YGL253W, strain hxk2, active compounds read low 1.03 | locus YHR013C, strain ard1, active compounds read low 0.995 | locus YHR027C, strain rpn1, active compounds read low 1.03 | locus YHR030C, strain SLT2, active compounds read low 0.902 | locus YHR079C, strain IRE1, active compounds read low 0.939 | locus YHR142W, strain chs7, active compounds read low 0.998 | locus YJL092W, strain hpr5, active compounds read low 1.02 | locus YJL095W, strain BCK1 (second series), active compounds read low 1.03 | locus YJL095W, strain BCK1, active compounds read low 0.928 | locus YJL115W, strain asf1, active compounds read low 1.03 | locus YJL129C, strain trk1, active compounds read low 1.01 | locus YJL154C, strain vps35, active compounds read low 1.02 | locus YJL164C, strain tpk1, active compounds read low 1.01 | locus YJL166W, strain qcr8, active compounds read low 1.03 | locus YJL187C, strain SWE1, active compounds read low 1.02 | locus YJR066W, strain TOR1, active compounds read low 0.92 | locus YKL160W, strain elf1, active compounds read low 0.989 | locus YKR026C, strain gcn3, active compounds read low 1.03 | locus YKR091W, strain srl3, active compounds read low 1.02 | locus YLL001W, strain dnm1, active compounds read low 1.02 | locus YLL026W, active compounds read low 1.02 | locus YLL041C, strain sdh2, active compounds read low 1.02 | locus YLR027C, strain aat2, active compounds read low 1.02 | locus YLR113W, strain HOG1, active compounds read low 0.878 | locus YLR221C, strain rsa3, active compounds read low 1 | locus YLR258W, strain gsy2, active compounds read low 1.05 | locus YLR262C, strain YPT6 (second series), active compounds read low 1.04 | locus YLR320W, strain mms22, active compounds read low 1.02 | locus YLR342W, strain FKS1, active compounds read low 1.02 | locus YLR357W, strain rsc2, active compounds read low 1.02 | locus YLR370C, strain arc18, active compounds read low 1.02 | locus YLR384C, strain iki3, active compounds read low 1.03 | locus YML120C, strain ndi1, active compounds read low 0.999 | locus YMR058W, strain fet3, active compounds read low 1.02 | locus YMR125W, strain sto1, active compounds read low 1.03 | locus YMR129W, active compounds read low 1.02 | locus YMR205C, strain PFK2, active compounds read low 1.06 | locus YMR231W, strain pep5, active compounds read low 1.03 | locus YNL071W, strain lat1, active compounds read low 1.02 | locus YNL183C, strain NPR1, active compounds read low 0.951 | locus YNL209W, strain ssb2, active compounds read low 1.02 | locus YNL248C, strain rpa49, active compounds read low 0.992 | locus YNL322C, strain KRE1 (second series), active compounds read low 1.03 | locus YNR049C, strain mso1, active compounds read low 1.03 | locus YOR001W, strain rrp6, active compounds read low 1 | locus YOR070C, strain gyp1, active compounds read low 1.03 | locus YOR080W, strain dia2, active compounds read low 1.03 | locus YOR083W, strain WHI5, active compounds read low 0.986 | locus YOR106W, strain vam3, active compounds read low 1.01 | locus YOR231W, strain MKK1, active compounds read low 0.938 | locus YOR265W, strain rbl2, active compounds read low 1.02 | locus YOR270C, strain vph1, active compounds read low 1.03 | locus YOR290C, strain snf2, active compounds read low 0.969 | locus YPL051W, strain arl3, active compounds read low 1.01 | locus YPL078C, strain atp4, active compounds read low 0.996 | locus YPL106C, strain sse1, active compounds read low 1.04 | locus YPL240C, strain hsp82, active compounds read low 1.02 | locus YPL256C, strain CLN2, active compounds read low 0.943
